ELG1 genotox: genotoxicity induction in ELG1-luciferase HEK293T cells. 1.3% of 330,000 active. HEK293T ELG1-luciferase reporter, luminescence, 16 h. Potency, µM (titrated, usually from 46 µM), for the others: top-dose activity change, positive = activation, actives largely listed as activators. AID 504466; also: % of control where 0% means no effect; nearly all actives have a fitted effect of over 60% in size
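Genotoxicity was scored as increased ELG1-luciferase reporter signal, measured by ONE-Glo luminescence (30 min, room temperature). Compound or vehicle exposure of the HEK293T reporter cells lasted 16 hr at 37°C.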
ELG1 DNA repair: blocks ELG1-dependent DNA repair in HEK293T cells; HEK293T ELG1-luciferase reporter, luminescence, 16 h; DNA damage induced by 5-fluorouridine; Potency, µM (series often up to 46.1 µM), without a hit: top-dose activity change, negative = inhibition, actives largely listed as inhibitors; AID 504467; 2.3% of 330,000 active; also: % is scaled to controls: 0 for no effect and ±100 for the full control effect; nearly all actives have a fitted effect of over 55% in size
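DMSO vehicle served as the neutral condition. Each well held 2,000 cells given 5-fluorouridine plus compound; after 16 hr at 37 °C/5% CO2, ONE-Glo was added and luciferase measured 30 min later.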
SMN2 splice up: enhancers of SMN2 splice variant expression | Potency, µM (doses to about 46.1 µM), for inactives: at the highest dose activity change, positive = activation, actives largely listed as activators | HEK293 SMN2-luciferase splicing reporter, luminescence, 30-36 h | 2.8% of 210,000 active; also: % of control where 0% means no effect; nearly all actives have a fitted effect of over 55% in size
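HEK293 cells carry an SMN2 […]–luciferase reporter in which exon 7 inclusion puts luciferase in frame. Cells were plated 10-12 h before compound addition, then incubated 30-36 h at 37C. ONE-Glo luminescence was read; sodium butyrate at 4.5 mM final served as control.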
FLuc modulator: counter-screen for miR-21 project: firefly luciferase inhibitors or activators; P08659; purified FLuc, Km substrates, luminescence inhibition; Potency, µM (series often up to 57.5 µM), for inactives: at the top dose activity change, negative = inhibition, hits mostly inhibitors; 6.9% of 360,000 active;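 also: plate controls were vehicle for no effect and reference inhibitor for full effect; nearly all actives have a fitted effect of over 55% in size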
Target sequence (P08659 whole entry, looked up): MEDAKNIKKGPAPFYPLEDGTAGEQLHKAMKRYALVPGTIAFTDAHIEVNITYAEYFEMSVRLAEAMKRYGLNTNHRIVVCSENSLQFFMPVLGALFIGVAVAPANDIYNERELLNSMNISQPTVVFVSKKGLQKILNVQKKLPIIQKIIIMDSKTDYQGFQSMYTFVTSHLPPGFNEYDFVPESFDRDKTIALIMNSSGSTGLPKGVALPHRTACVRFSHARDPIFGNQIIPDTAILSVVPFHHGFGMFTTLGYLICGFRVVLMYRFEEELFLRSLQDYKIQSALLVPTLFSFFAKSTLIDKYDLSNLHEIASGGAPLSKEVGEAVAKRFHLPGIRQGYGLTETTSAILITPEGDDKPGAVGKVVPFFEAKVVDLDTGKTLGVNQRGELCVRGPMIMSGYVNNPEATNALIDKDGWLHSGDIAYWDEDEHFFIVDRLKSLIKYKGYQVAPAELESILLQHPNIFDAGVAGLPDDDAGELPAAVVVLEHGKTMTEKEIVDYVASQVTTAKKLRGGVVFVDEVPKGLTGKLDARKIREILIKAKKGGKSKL
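Biochemical qHTS of compounds, final roughly 60 µM downward over six points, against 10 nM purified firefly luciferase using Km concentrations of substrates (10 uM D-luciferin, 10 uM ATP) in Tris acetate pH 7.5 buffer; luminescence output.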
Rab9 prom act: Rab9 promoter activation; Huh7 Rab9 promoter-luciferase reporter, luminescence, 24 h; Potency, µM (highest dose often 9.22 µM), for inactives: at the highest dose activation, negative = inhibition, actives largely listed as activators; 2.8% of 320,000 active; also: % of control where 0% means no effect; nearly all actives have a fitted effect of over 60% in size
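Promoter activation is measured as luciferase luminescence in Huh7 cells stably transfected with a Rab9 promoter–luciferase construct, following 24 h compound exposure at 37 °C and 10 min reagent incubation at ambient temperature.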
NPC1 promoter act: NPC1 promoter activation | Huh7 NPC1 promoter luciferase reporter, 24 h | Potency, µM (top dose mostly 9.22 µM), for the others: top-dose activation, actives largely listed as activators | 2.4% of 320,000 active | AID 485313; also: % of control where 0% means no effect; nearly all actives have a fitted effect of over 60% in size
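In 1536-well qHTS, Huh7 cells harboring an NPC1 promoter–luciferase construct received compound for 24 h; activation was quantified by luminescence following luciferase reagent addition.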
Numbers without * were called inactive; ? = inconclusive; · = no result given; [ ] = another dose, or the depositor's remark. A selection: hits, their analogues and other compounds. The true share with any hit is near 9.2%. Calls follow the shape of the dose curve; as a rule, active = well fitted curve in the direction sought with a large enough effect; inconclusive = small, poorly fitted or top-dose-only effect, or another doubt; inactive = no such curve, though single readings can be large; an effect the other way counts as inactive or inconclusive. Potency is read from the fitted curve at half-maximal effect.

SMILES | ELG1 genotox | ELG1 DNA repair | SMN2 splice up | FLuc modulator | Rab9 prom act | NPC1 promoter act
CCOC1=C/C(=C/c2c(N)n3nc(-c4ccccc4)sc3nc2=O)C=CC1=O | -1% | -8% | 0% | ? | -3% | -4%
O=C(CC(Nc1ccccc1)C(=O)O)c1ccccc1 (stereo unspecified) | ? | ? | 13µM* | 0.85µM* | 2.8µM* | 3.2µM*
O=C(N/N=C/c1ccc(O)cc1)c1cc(C2CC2)[nH]n1 | 4% | 2% | · | -18% | 2% | 0%
COc1ccc(/C=C/C(=O)Nc2nonc2NC(C)=O)cc1 | 7% | ? | 3% | 24µM* | 24% | 11%
CCOc1ccc2ccccc2c1/C=N\NC(=O)c1ccc([N+](=O)[O-])cc1 | 3% | ? | · | 9.5µM* | -1% | 0%
COc1cc(NC(=O)C2=C(N3CCOCC3)/C(=C\c3ccc(Br)cc3)CC2)cc(OC)c1OC | -6% | 18µM* | 16% | -2% | 3% | -3%
Cc1ccc(NC(=O)Nc2ccc3snnc3c2)cc1C | · | · | 1% | 24µM* | · | ·
CCOC(=O)COc1ccc2c(=O)c(-c3ccccc3)coc2c1 | 2% | 4% | · | 17µM* | -5% | -1%
O=C(N/N=C/c1cccs1)c1cc(-c2cccc3ccccc23)n[nH]1 | 15% | -2% | ? | 19µM* | 26% | 1%
COc1ccc(N2CCN(c3c(S(=O)(=O)c4ccccc4)cnc4ccc(OC)cc34)CC2)cc1 | -7% | 18µM* | · | 3% | 0% | -1%
Fc1ccc(-c2nnc(-c3ccc(F)cc3)o2)cc1 | ? | ? | · | 4.3µM* | ? | 2.8µM*
CCCCOc1ncnc2c1[nH]c1ccccc12 | 0% | ? | -77% | 11µM* | -13% | -5%
CCc1ccc(C(=O)NNC(=O)c2ccc3c(=O)n4c(nc3c2)CCC4)cc1 | -1% | 11% | · | -19% | -1% | -2%
COc1ccc(OC)c(-c2cc(C(=O)N3CCN(c4ncccn4)CC3)c3ccccc3n2)c1 | -8% | 13µM* | -21% | -2% | 9% | 3%
COC(c1ccccc1)c1nnc(CCC(=O)N(C)C(C2CC2)C2CC2)o1 (stereo unspecified) | ? | ? | · | 13µM* | 2.8µM* | ?
Cc1ccnc(NC(=O)Nc2ccc(Br)cc2Cl)c1 | ? | ? | 2.2µM* | 0.48µM* | 0.63µM* | 1µM*
N#C/C(=C(/O)COC(=O)Cc1c[nH]c2ccccc12)c1nc2ccccc2[nH]1 | 0% | 1% | -11% | 15µM* | -7% | -1%
COC(=O)[C@@]1(Cc2ccccc2)[C@H]2c3cc(C(=O)N(C)C)n(Cc4cc(C)n(C)n4)c3C[C@H]2CN1C(=O)c1ccccc1 | · | · | -4% | · | · | ·
CC(C)(C)c1ccc(-c2noc(CCC(N)=O)n2)cc1 | -11% | ? | -43% | 6µM* | -32% | -26%
O=C(NCCc1ccccc1Cl)c1ccc2c(c1)nc1n2CCCCC1 | · | · | · | 0.54µM* | · | ·
CCOC(=O)c1cc2c(=O)n3ccccc3nc2n(Cc2ccco2)c1=NC(=O)c1cccc(F)c1 | · | · | 1% | 0% | · | ·
Cc1ccc(C(=O)Nc2ccc3c(c2)CCC3)cc1S(=O)(=O)N1CCOCC1 | ? | ? | ? | 17µM* | 2.2µM* | ?
CC(/C=N/NC(=O)c1ccccn1)=C\c1ccco1 | ? | ? | · | 3.8µM* | 1.4µM* | 1.4µM*
Cc1cccc(Nc2nc3c(S(=O)(=O)c4ccc(Br)cc4)nnn3c3ccsc23)c1C | · | · | · | -4% | · | ·
COC(=O)c1ccc(NC(=O)CCN2CCCCC2)cc1 | -6% | -12% | -10% | 10% | 1% | -1%
SMILES | ELG1 genotox | ELG1 DNA repair | SMN2 splice up | FLuc modulator | Rab9 prom act | NPC1 promoter act
NNC(=O)c1ccc(COc2ccc3ccccc3c2)cc1 | 1% | ? | · | 6µM* | 18% | ?
Cc1ccc(-c2cc(C(=O)NC3CCCC3)no2)cc1 | ? | ? | · | 2.1µM* | 2µM* | 0.56µM*
O=C(CN1CCN(S(=O)(=O)c2ccc(Br)s2)CC1)N1CCCCC1 | -2% | -9% | · | · | -7% | 6%
O=C(N/N=C/c1ccccc1C(=O)O)c1cccc(S(=O)(=O)N2CCCCC2)c1 | -2% | 1% | · | -3% | -4% | -8%
CCOC(=O)NC(=O)CSc1nc(C)cc(C(F)(F)F)c1C#N | 13% | ? | 3% | -12%[2.3 µM] | 21% | 22%
CCC(C)C(=O)Nc1nnc(SCC(=O)N2C(C)CCCC2C)s1 (stereo unspecified) | -6% | ? | · | 2% | 0% | -3%
CC(=NCCCn1ccnc1)c1c(C)[nH]n(-c2ccc([N+](=O)[O-])cc2)c1=O | 0% | 0% | · | -4% | -2% | 17%
CC(=O)Nc1ccc(NC(=O)C(C)OC(=O)C2CCN(S(=O)(=O)c3ccc4c(c3)OCCO4)CC2)cc1 (stereo unspecified) | -1% | 5% | · | 2% | -2% | -6%
COc1ccc(NC(=O)C(C)N2c3cccc4cccc(c34)S2(=O)=O)cc1OC (stereo unspecified) | 4% | 7.3µM* | -80% | 1% | -16% | -8%
COC(=O)c1ccc(C2c3c(-c4ccccc4O)n[nH]c3C(=O)N2Cc2cccnc2)cc1 (stereo unspecified) | · | · | 4% | -11% | · | ·
Cc1ccc(NC(=S)N2CCC(c3ccc(C)cc3)C2)cc1 (stereo unspecified) | ? | ? | · | 15µM* | ? | 26%
CCOC(=O)c1cn[nH]c1NC(=S)Nc1ccc(OC)cc1 | ? | ? | · | 0.19µM* | 0.32µM* | 0.28µM*
CCOC(=O)c1sc(-c2cccs2)nc1C | 1% | ? | 17% | 17µM* | 28% | 10%
O=C(N/N=C/c1cccc([N+](=O)[O-])c1)c1ccc(Br)cc1 | 0% | 3% | · | -1% | 1% | -9%
CCOC(=O)Cc1cc(=O)n2[nH]c(-c3ccccc3)cc2n1 | 5% | ? | 22% | ? | 12% | 1%
COc1ccccc1NS(=O)(=O)c1cccc(NC(=O)Nc2ccccc2)c1 | -5% | ? | -29% | ? | 0% | -2%
Cc1cc(C)c2c(-n3cccc3)c(C(=O)NCCc3ccccc3)sc2n1 | · | · | · | -2% | · | ·
O=C(Nc1nc2ccccc2n1CCN1CCOCC1)c1ccc(COc2ccccc2Br)o1 | -14% | 21µM* | -27% | -20% | -2% | 0%

Screening results: PubChem BioAssay, National Center for Advancing Translational Sciences (NCATS)
